From PubChem
Only some compounds are listed: those with a hit (about 5.8% of all), similar ones and a draw of the others.
RORg inh: blocks mouse ROR gamma transcriptional activity; Drosophila S2 Gal4-RORgamma UAS-luciferase reporter, 20 h; Potency, µM (highest dose often 53.6 µM), actives largely listed as inhibitors; hit rate 5.4% among 310,000; AID 2551; also: nearly all actives have a fitted effect of over 60% in size
Target sequence (P51450 whole entry, looked up, the tested form may be a part): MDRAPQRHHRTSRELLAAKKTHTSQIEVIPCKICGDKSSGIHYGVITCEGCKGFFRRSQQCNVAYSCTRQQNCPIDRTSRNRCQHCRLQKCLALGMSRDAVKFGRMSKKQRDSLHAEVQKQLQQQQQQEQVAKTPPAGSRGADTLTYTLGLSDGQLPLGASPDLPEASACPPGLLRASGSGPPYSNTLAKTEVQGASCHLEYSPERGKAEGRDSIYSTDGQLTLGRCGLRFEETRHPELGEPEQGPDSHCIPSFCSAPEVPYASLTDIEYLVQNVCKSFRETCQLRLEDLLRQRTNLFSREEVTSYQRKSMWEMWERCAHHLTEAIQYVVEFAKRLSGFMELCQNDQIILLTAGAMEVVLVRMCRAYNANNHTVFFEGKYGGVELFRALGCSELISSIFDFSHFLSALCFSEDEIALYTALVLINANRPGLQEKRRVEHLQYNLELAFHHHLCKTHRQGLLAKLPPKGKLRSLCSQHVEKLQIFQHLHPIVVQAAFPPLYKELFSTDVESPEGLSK
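ROR gamma transcriptional activity was tracked as Gal4-UAS luciferase output in stably transfected Drosophila Schneider cells, with compound added 1 hr before 700 uM copper sulfate induction and a 20 hr ambient-temperature incubation.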
VP16 counter: counter-screen for ROR gamma inhibitors: Gal4-VP16 reporter; Drosophila S2 Gal4-VP16 UAS-luciferase, luminescence, 20 h; Potency, µM (titrated, usually from 53.6 µM), usual class: inhibitors; hit rate 3.5% among 310,000; AID 2546;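 also: Gal4-VP16 expression switched on by copper sulfate through the metallothionein promoter; nearly all actives have a fitted effect of over 50% in size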
TRPV1 ag: activates the human vanilloid receptor TRPV1. TRPV1-expressing cells, Fluo-8 calcium influx, agonist mode. hit rate 0.19% among 320,000. Q8NER1. activation, % at 8.33 µM; in the data active = activation above about 80%; inconclusive = between about 30% and that limit
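TRPV1-expressing cells were cultured overnight at 35.5C and loaded with Fluo-8 calcium dye for 40 to 90 min at room temperature. After a 10 s baseline, compound was added and calcium influx was read kinetically for 3 min (ex 480/em 520 nm).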
uPA surface inh: inhibitors of cell surface uPA generation; hit rate 0.31% among 330,000; cell surface uPA generation assay, qHTS; AID 540303; Potency, µM (highest dose often 38.3 µM), usual class: inhibitors; active = well fitted inhibition curve with a large enough effect; inconclusive = small, poorly fitted or top-dose-only effect; inactive = no such curve, though single readings can be large or run the other way; tested in mouse RAW 264.7 cells; also: nearly all actives have a fitted effect of over 55% in size
TRPV1 potentiator: potentiators of human vanilloid receptor 1 (TRPV1) | TRPV1-expressing cells, Fluo-8 calcium influx, capsaicin EC20 potentiation | potentiation, % at 8.33 µM | hit rate 0.02% among 320,000 | AID 540277; in the data active = potentiation above about 80%; inconclusive = between about 30% and that limit
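TRPV1-expressing cells were cultured overnight at 35.5C and loaded with Fluo-8 calcium dye for 40 to 90 min at room temperature. After a 10 s baseline, compound was added and calcium influx was read kinetically for 3 min (ex 480/em 520 nm).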
Each line names hits and unclear results; the compound was inactive in the other large screens; ! = not confirmed by another sample. Unless noted, calls follow the shape of the dose curve; as a rule, active = well fitted curve in the direction sought with a large enough effect; inconclusive = small, poorly fitted or top-dose-only effect, or another doubt; inactive = no such curve, though single readings can be large; an effect the other way counts as inactive or inconclusive.

O=C1c2cccc3c([N+](=O)[O-])ccc(c23)C(=O)N1c1ccccn1	none (no result: TRPV1 ag, TRPV1 potentiator)
COc1ccc(NC(=O)c2ccc(-c3ccc([N+](=O)[O-])cc3)o2)cc1	none
CCC(C)NC(=O)c1cccc(OCc2c(C)noc2C)c1 (stereo not drawn)	none
COc1ccc(-c2nnc(NC(=O)c3ccc(S(=O)(=O)N4COCC4(C)C)cc3)o2)cc1	RORg inh 0.22µM, VP16 counter 0.4µM
COc1cccc(Nc2ncc3nc(-c4ccccc4)c(=O)n(Cc4cccs4)c3n2)c1	none (no result: TRPV1 ag, uPA surface inh, TRPV1 potentiator)
CN(Cc1cccc2cnccc12)C(=O)CCc1nnc(CCc2ccccc2)o1	RORg inh inconclusive, VP16 counter 20µM
Cc1ccc(NC(=O)c2ccc(S(=O)(=O)N3CCC(C)CC3)cc2)nc1	none (no result: RORg inh, VP16 counter)
CCN1C(=NCCc2cccs2)N[C@@H](CCc2ccccc2)[C@H](C(=O)NCCc2cccs2)[C@H]1C	none (no result: uPA surface inh)
COC(=O)C1CCN(Cc2cn(-c3ccccc3)nc2-c2ccc3c(c2)OCO3)CC1	none
CCCCCC(=O)Nc1nc2ccccc2[nH]1	RORg inh 6.31µM, VP16 counter inconclusive (no result: uPA surface inh)
CC(C)N(CCC(=O)c1ccc2ccccc2c1)Cc1ccccc1	RORg inh 2.8µM, VP16 counter 2.5µM, uPA surface inh 3.2µM
S=C(Nc1cccnc1)NC1CCCC1	TRPV1 ag inconclusive
O=C(NC1=C(NC2CCS(=O)(=O)C2)C(=O)c2ccccc2C1=O)c1ccccc1 (stereo not drawn)	RORg inh 13µM, VP16 counter inconclusive, uPA surface inh inconclusive
CCC(C(=O)NC1CCCCC1)n1c(SCc2ccc(F)cc2)nc2ccncc21 (stereo not drawn)	RORg inh inconclusive, uPA surface inh inconclusive
COc1ccc(-c2ccc(C3C4C=CCC(C)C4C(=O)N3Cc3ccccc3)c(F)c2)cc1OC (stereo not drawn)	none (no result: TRPV1 ag, uPA surface inh, TRPV1 potentiator)
Cc1[nH]nc2c1-c1nc3ccccc3nc1C(C)(C)C2	RORg inh 4µM, VP16 counter 3.2µM, TRPV1 ag inconclusive
COC(=O)CSCC(=O)Nc1nnc(-c2cccc(C)c2)s1	RORg inh 12.6µM
O=C1/C(=C/N(C(=O)c2ccco2)c2ccc(Br)cc2)Sc2ccccc21	RORg inh 35µM, VP16 counter 13µM, TRPV1 ag inconclusive
CC(=O)Nc1ccc(C(=O)N2CCN(S(=O)(=O)c3ccc4c(c3)OCCCO4)CC2)cc1	none (no result: RORg inh, VP16 counter)
CCCCC(=O)NC(c1ccco1)c1cc(Cl)c2cccnc2c1O (stereo not drawn)	none
CCCCc1ccc(NC(=S)Nc2ccc(Nc3ccc(OC)cc3)cc2)cc1	RORg inh 1.1µM, VP16 counter 1.6µM
CCN1/C(=C\C(=S)Nc2ccccc2)Sc2ccccc21	RORg inh 4µM, VP16 counter inconclusive
CC1CCN(c2ccc3nnc(CCC(=O)NCCCOC(C)C)n3n2)CC1	none
CCN1C(=O)[C@H]2[C@H]3[C@H](O)[C@H](O)C/C(=N/OC/C=C(\C)CCC=C(C)C)[C@H]3CC[C@@H]2C1=O	none (no result: TRPV1 ag, uPA surface inh, TRPV1 potentiator)
Oc1ccc(/C=N\Nc2nncc(-c3ccccc3)n2)cc1	VP16 counter inconclusive
COC(=O)[C@H](COC(C)(C)C)NC(=O)O[C@H]1C(=O)c2ccc(OC)cc2O[C@@H]1c1ccc2c(c1)OCO2	none (no result: TRPV1 ag, uPA surface inh, TRPV1 potentiator)
COc1ccc2[nH]c(C)c(CCNC(=S)Nc3cc(C)ccc3C)c2c1	RORg inh 5µM, VP16 counter inconclusive, TRPV1 ag inconclusive
CCC(=O)NNc1nc2c(Cl)cccc2s1	RORg inh inconclusive
CCC(C)Oc1cc(-c2ccnc(Nc3cccc(Cl)c3)n2)ccn1 (stereo not drawn)	TRPV1 ag inconclusive, uPA surface inh inconclusive
Cc1ccc(-n2c(Cc3ccccc3)n[nH]c2=S)cc1	RORg inh 4µM, VP16 counter 10µM (no result: uPA surface inh)
c1ccc(N2CCN(Cc3cnc(N4CCOCC4)s3)CC2)cc1	none
O=C(CSc1ccc(Cl)cc1)Nc1nnc(-c2cccc([N+](=O)[O-])c2)s1	RORg inh 10µM, VP16 counter inconclusive
COc1ccccc1NC(=O)C(C)OC(=O)Cc1ccsc1 (stereo not drawn)	none (no result: RORg inh, VP16 counter)
COc1ccc(C)c2sc(NNC(=O)COc3ccccc3)nc12	RORg inh 7.1µM (no result: uPA surface inh)
S=c1[nH]ccn1Cc1ccccc1	RORg inh 11.2µM, VP16 counter inconclusive
Cc1nn(Cc2ccc(C(=O)N3CCOCC3)o2)c(C)c1Br	none
COCC(=O)N(Cc1ccc(OC)cc1)Cc1nc2ccccc2c(=O)[nH]1	none (no result: VP16 counter)
CCc1ccc(CN(C)Cc2nc(COc3ccccc3)no2)nc1	RORg inh 12.6µM
O=C(/C=C/c1cccs1)Nc1ccncc1	TRPV1 ag inconclusive
Cc1ccc(NC(=O)c2cnc3ccccc3n2)cc1C	TRPV1 ag 84
CCCn1c(CCc2ccccc2)n[nH]c1=S	RORg inh 7.1µM, VP16 counter 18µM
CCOc1ccc(NC(=S)NC(C)c2cccs2)cc1 (stereo not drawn)	RORg inh 3.16µM, VP16 counter 5.01µM
Cc1cc(OCn2ccc(C(=O)O)n2)ccc1Cl	RORg inh inconclusive, VP16 counter 16µM
Cc1ccc(Cn2c(=O)n(C)c(=O)c3sccc32)cc1	RORg inh inconclusive, VP16 counter inconclusive
COCCNC(=O)CN1C(=O)NC2(CCCc3ccccc32)C1=O (stereo not drawn)	none
Cc1ccnc(Nc2nc3ccccc3o2)n1	RORg inh 4.47µM, VP16 counter 7.94µM, uPA surface inh inconclusive
Cc1ccccc1NC(=O)Cc1nnc(SCC(=O)NC2=NCCS2)n1C	none
Cc1ccc(C)c(CN2C(=O)c3ccccc3S(=O)c3ccc(C(=O)N4CCN(c5ccccn5)CC4)cc32)c1 (stereo not drawn)	none
Cc1ccc(C(C)C)cc1S(=O)(=O)NCc1cccnc1	RORg inh inconclusive, VP16 counter 18µM
COc1cccc(-c2nnc(NC(=O)c3ccc(Cl)s3)o2)c1	RORg inh 0.25µM, VP16 counter 0.22µM, uPA surface inh inconclusive
CN=CC1=C(O)CC(C)(C)CC1=O	none
Cc1ccc(-c2nc(N/N=C/c3ccncc3)c3ccccc3n2)cc1	RORg inh inconclusive, VP16 counter 0.28µM, uPA surface inh inconclusive
O=C(C1CC1)N1CCc2cc(Br)cc(S(=O)(=O)N3CCN(c4ccccn4)CC3)c21	VP16 counter 22µM
CC(C)(C)OC(=O)[C@H](Cc1ccccc1)NC(=O)c1nc[nH]c1C(=O)NCc1ccccc1	RORg inh 11µM, VP16 counter 16µM, TRPV1 ag inconclusive
O=C(CN1C(=O)c2ccccc2S1(=O)=O)c1ccccc1	RORg inh 8.91µM, VP16 counter 14.1µM
